# Out of some 48,000 compounds screened, about 13,000 (27%) showed an effect of 50% or more. Some of the results follow.
# System: Wolbachia pipientis
# Experiment: Anti-Wolbachia Cell-Based Screen
# Type: functional
# Parameters: scale not given: in the data most compounds retested in dose-response had high values
# Settings: 5 µM
row,SMILES,Percent Effect
1,Cn1nc(C(=O)NC2CCCC2)cc1NC(=O)C1CC1,3.278%
2,O=C(c1cscn1)N1CC[C@H]2[C@@H]1CCC(=O)N2c1ccccc1,5.214%
3,COc1ccc(F)c(-c2nccn2CCN2CCCC2)c1,-4.269%
4,CC(C)c1nnc2ccc(N3CCC(C(N)=O)CC3)nn12,13.6%
5,Cc1ccnc(OC[C@]23COC[C@H]2CN(C(=O)C2=CCCCC2)C3)n1,104.7%
6,Cc1ccccc1-n1cnc(Cl)c1CO,94.22%
7,CC(C)C(=O)N1CC[C@H]2N(C)CC[C@@]2(C(=O)Nc2ccccc2)CC1,108.6%
8,O=C(CCn1c(=O)oc2ccccc21)NCC(O)c1ccc(F)c(F)c1 (stereo unspecified),132.5%
9,C=C(C)CN1C(=O)CC(Cc2ccc(F)cc2)C1=O (stereo unspecified),-35.72%
10,O=S(=O)(CC1CCOCC1)NCc1ccnc(O)c1,1.758%
11,CNC(=O)c1cccc(CNC(C)c2ccc(F)cc2N(C)C)c1 (stereo unspecified),2.761%
12,O=C(N1CCOCC1)N1CCN(c2ccc(Cl)nn2)C(=O)C1,98.36%
13,CNC(=O)[C@H]1C[C@@H]2CCN(Cc3nccs3)C[C@H]2O1.O=C(O)C(F)(F)F,-7.914%
14,CC(C(=O)N(Cc1ccccc1)CC(F)(F)F)S(C)(=O)=O (stereo unspecified),3.578%
15,Cn1cc(N2CC3(CCN(CC4CC4)C3)CC2=O)cn1.O=C(O)C(F)(F)F (stereo unspecified),3.9%
16,CC(C)CNC(=O)CNC(=O)NCC(O)c1ccc2ccccc2c1 (stereo unspecified),1.707%
17,O=C(O)C(F)(F)F.O=C(O)[C@]12CCCN(CC3CCOC3)C[C@H]1CN(c1ncccn1)C2 (stereo partly specified),119%
18,Cc1cc(NC(=O)CN2C(=O)CC(C)(C)c3ccccc32)no1,116.9%
19,O=C(c1cccnc1)N1C[C@@H]2CC[C@H](C1)N(Cc1ccc(F)cc1Cl)C2,-16.95%
20,O=C(c1ccc(Cl)s1)N1CC(c2nc(-c3ccc[nH]c3=O)no2)C1,-1.237%
21,CCOc1ccc(NC(=O)CN2CCN(c3nccn3C)CC2)cc1,10.39%
22,Cc1nc(Cc2ccccc2)nc2sc(C(=O)O)c(C)c12,95.86%
23,Cc1nn(C)c(N(C)C)c1CNCc1cccc(CN(C)C)c1.Cl,9.174%
24,NC(=O)c1cc(C2CCCN(C(=O)CCc3ccncc3)C2)n[nH]1 (stereo unspecified),120%
25,CO[C@H]1CN(C(=O)c2ccc(-c3cc[nH]n3)cc2)CC[C@H]1N,5.265%
26,Cn1cc(CN2C[C@@H]3CCCO[C@@H]3[C@H](N3CCCC3=O)C2)cn1.O=C(O)C(F)(F)F,-11.94%

row,SMILES,Percent Effect
1,CC(=O)N1CCN2C(=O)N(Cc3ccc(F)cc3)C[C@H]2C1,-0.8027%
2,COc1ccc(NC(C)c2ccc(C#N)cc2)cc1N1CCCC1=O (stereo unspecified),11.24%
3,CC(=O)N1CCN(c2cc(CCN)nc(C3CC3)n2)CC1.Cl,89.11%
4,Cc1cnn(CCNCc2nc(Cc3ccccc3)no2)c1,-7.265%
5,COc1ccc(CN2CCc3ncnc(OC(C)C)c3CC2)cc1.O=C(O)C(F)(F)F,-22.8%
6,COCC1CC2(CCN(S(=O)(=O)C3CC3)CC2)CN1c1ncccn1.O=C(O)C(F)(F)F (stereo unspecified),-3.839%
7,CN(Cc1ccncc1)c1cncc(Br)c1,97.92%
8,Cc1cc(CN2CCN(C(=O)Nc3cccnc3)CC2)on1,-15.13%
9,CC1c2ncc(Cn3cncn3)n2CCN1C(=O)c1ccccn1 (stereo unspecified),114.5%
10,CC1CN(C)c2ccccc2CN1C(=O)c1ccoc1 (stereo unspecified),-34.7%
11,Cn1cc(CCNC(=O)NC2CCS(=O)(=O)C2)cn1 (stereo unspecified),-13.02%
12,COCCN1C[C@@H](C)[C@@]2(COCCN(C(=O)c3cccc(C)n3)C2)C1.O=C(O)C(F)(F)F.O=C(O)C(F)(F)F,-4.007%
13,CC(C)(O)c1cn(C2CCN(C(=O)CCc3ccncc3)CC2)nn1,-4.68%
14,CCN(Cc1cccc2c1OCO2)CC1CCCO1 (stereo unspecified),-5.577%
15,Cc1nc(C2CCN(CC(=O)NC3CC3)CC2)cc(N2CCOCC2)n1,-4.261%
16,Cc1cc(NCC(=O)N(C)C)c(C(N)=O)cc1F,4.75%
17,CCC(C)c1ccc(NC(=O)C2CCN(C(=O)COC)CC2)cc1 (stereo unspecified),-13.47%
18,Fc1ccc(CNCc2cc(Br)c3c(c2)OCO3)cc1,-17.14%
19,Cc1nc(COCc2cnc3n2CCN(C(=O)C2CC2)C3C)cs1 (stereo unspecified),-5.573%
20,CC(NC(=O)NCCS(C)(=O)=O)c1ccc2c(c1)CCC(=O)N2 (stereo unspecified),98.04%
21,O=C(c1ccccc1C(F)(F)F)N1C[C@@H](CN2CCOCC2)[C@@H](CO)C1,-0.09435%
22,CC(C)(C)CC(=O)NC[C@H]1OC[C@@H](NCc2ccccn2)[C@@H]1O,-12.57%
23,CCOCCn1c(=O)[nH]c2cc(C(=O)N(C)Cc3cnn(C)c3)ccc21,6.487%
24,CC(c1nc(C2CC2)no1)N1CCN(Cc2cccc(C#N)c2)CC1 (stereo unspecified),-8.29%
25,Fc1ccc(CN2CCCC(c3cc4ncccc4[nH]3)C2)cc1 (stereo unspecified),39.65%
26,Cc1cccc(C)c1Oc1ncccc1CNC(=O)C1(C)CCCNC1 (stereo unspecified),9.373%

row,SMILES,Percent Effect
1,CN1CC2(CCCN(Cc3cccc(Oc4ccccc4)c3)C2)OC1=O (stereo unspecified),123.2%
2,Cc1nn(C)c2ncnc(N(C)CC3CCN(CC(C)C)C3)c12 (stereo unspecified),-20.38%
3,Cc1ccc(N2CCC3(CCCN(C(=O)c4cccnc4)C3)C2)nn1.O=C(O)C(F)(F)F (stereo unspecified),-9.172%
4,Cc1ccc(C(=O)N2CCC(n3cc(CN)nn3)CC2)cc1F,8.756%
5,Cc1nnc2n1CCN(Cc1csc(Cc3ccccc3)n1)C2,-6.731%
6,Cc1cc(N2CCC(N(C)Cc3cc(=O)c(O)co3)CC2)nc(C)n1,-0.2819%
7,CCC1=N[C@@]2(CC[C@@H]3CN(CC4CC4)C[C@@H]32)C(=O)N1,9.591%
8,c1cc(CNc2nnc(Cc3ccsc3)o2)cs1,-17.73%
9,CCNc1nc(C)c(C(=O)N(C)Cc2nc(-c3ccncc3)no2)s1,-39.74%
10,COCCn1cnnc1CCn1ccnc1-c1ccccc1Cl,-5.954%
11,CSc1ncccc1C(=O)NCCC(O)c1ccco1 (stereo unspecified),-7.347%
12,COc1ccc(C(=O)N2C[C@@H](O)[C@H](NCc3cnc(C)cn3)C2)cc1,111.7%
13,COC1COC2(CCN(C(=O)c3ncccn3)CC2)C1 (stereo unspecified),-17.92%
14,Cc1cc(C)c(C#N)c(NCCn2cnnc2C(C)C)n1,112.6%
15,CCSc1cc(C(=O)N(CC(F)F)C(C)C)ccn1,-6.776%
16,CCc1[nH]c2c(CNC(=O)C3CNC(=O)C3)cc(C)cc2c1C (stereo unspecified),-7.809%
17,Cc1nc[nH]c1-c1nccn1-c1cccc(CN2CCCC2)c1,12.04%
18,CCOCC(=O)NCCCn1ccnc1-c1ccccc1,90.19%
19,Cc1ccc(CNC(=O)CCSCc2csc(C)n2)cn1,-0.6284%
20,CCC(=O)N1CCc2nc(N3CCOCC3)nc(N(C)C)c2CC1,-3.249%
21,CC(C)c1nnc(NC(=O)c2cccc(OCC(F)(F)F)n2)[nH]1,-13.63%
22,CCOCC(=O)N1CCC(C(O)c2ccc(F)cc2)CC1 (stereo unspecified),-2.843%
23,Cc1noc(CCCC(=O)NC(C)c2nnc3n2CCC3)n1 (stereo unspecified),-11.73%
24,Fc1cccc(-c2nnn3c2COCC(CNCc2nccs2)C3)c1.O=C(O)C(F)(F)F (stereo unspecified),-16.94%
25,O=C1NC[C@@]2(C(=O)O)CN(Cc3cccc(Oc4ccccc4)c3)C[C@@H]12,-29.67%
26,Cc1cc(C)n(CC2CCCN2C(=O)c2ccc3ccccc3n2)n1 (stereo unspecified),90.81%

row,SMILES,Percent Effect
1,O=c1[nH]c(CN2CCN(CC(F)(F)F)CC2)nc2ccccc12,-9.937%
2,CC(C)Oc1ccc(CN2CCN3CCN(C)CC3C2)cc1CO (stereo unspecified),9.29%
3,CCCS(=O)(=O)N1CCN(c2ccnc(N3CCCC3)n2)CC1,2.468%
4,COc1ccc2c(c1)OC1(CCN(Cc3ccc(C)cc3)CC1)CC2=O,104.7%
5,COCCn1cc(C(=O)N2CCCC2c2cccs2)c2ccccc21 (stereo unspecified),20.58%
6,Cc1cc(N2CCCC(c3n[nH]c4ncccc34)C2)ncn1 (stereo unspecified),73.09%
7,OCc1csc(N2CCCC(COc3cccc(F)c3)C2)n1 (stereo unspecified),96.77%
8,COc1ccc(CC(=O)NC(CC(=O)O)c2ccc(F)cc2)cc1OC (stereo unspecified),11.02%
9,COCc1nc(C(=O)N2CCCCC2Cn2cccn2)cs1 (stereo unspecified),0.9161%
10,CN(Cc1ccccc1F)C(=O)c1ccoc1,5.435%
11,COc1ccccc1C1(CNc2snc(Cl)c2C#N)CCCC1,-12.01%
12,CCN1C(=O)CCCC12CCCN(C(=O)c1ccncc1F)C2.O=C(O)C(F)(F)F (stereo unspecified),112.1%
13,Fc1ccccc1-c1noc2c1CN(CC1CC1)CC2,-13.76%
14,CCCNc1ccc(C(=O)NCCc2ccc(Cl)cc2)cn1,106.9%
15,COCCn1cnc2ccc(NC(=O)C(C)C)cc2c1=O,110.7%
16,COCCC(=O)N1CCOCC(Cc2ccc3c(ccn3C)c2)C1 (stereo unspecified),165.7%
17,CCNC(=O)[C@@H]1CCCN1C(=O)c1cccc(CCC(C)(C)O)c1,104.5%
18,CN1CCN(C(=O)c2nc3c(o2)CN(C(=O)c2cccnc2)C3)CC1.O=C(O)C(F)(F)F.O=C(O)C(F)(F)F,7.797%
19,NC(=O)CS(=O)(=O)Cc1ccc(OCc2ccc(F)cc2)cc1,-22.33%
20,Cc1nn(C)c2nc(N3CCN(Cc4nccn4C)CC3)sc12,103.8%
21,CCn1cc2c(n1)CN(Cc1cnn(C)c1)CC2COCC1CC1.O=C(O)C(F)(F)F (stereo unspecified),12.58%
22,CCn1[nH]c(C)c2c(C(F)(F)C(F)(F)F)cc(=O)nc1-2,-26.97%
23,Cc1cc(C(=O)NCC(C)C)c2c(C3CCCN3)noc2n1 (stereo unspecified),114.1%

# Source: ChEMBL document CHEMBL3988442, “University of Dundee, Small-Polar-MMV Screening Library” (2021)
